Data reported in PubChem BioAssay (NCI).
This is part of a sample that, as a whole, favours compounds with a hit. Of some 83,000 tested, about 20% had one in any assay.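 Assay: single dose, 48 h. Readout: percent growth (0 = no net growth; negative = cell death). Active: <10.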 Unmarked numbers belong to inactive results. The source made the active and inactive calls.

Legend:
Test in all cases: NCI-60 one-dose screen, 48 h (100 = growth as untreated, 0 = no growth, -100 = all killed)
[1] = system: HT29 colon; conditions: 10 µM unless noted
[2] = system: SNB-75 CNS; conditions: 10 µM
[3] = system: SNB-19 CNS; conditions: 10 µM unless noted
[4] = system: U251 CNS; conditions: 10 µM unless noted
[5] = system: PC-3 prostate; conditions: 10 µM unless noted
[6] = system: SK-MEL-5 melanoma; conditions: 10 µM unless noted
[7] = system: UACC-62 melanoma; conditions: 10 µM unless noted
[8] = system: LOX IMVI melanoma; conditions: 10 µM unless noted
[9] = system: SK-MEL-2 melanoma; conditions: 10 µM unless noted
[10] = system: SN12C renal; conditions: 10 µM unless noted
[11] = system: UO-31 renal; conditions: 10 µM unless noted
[12] = system: TK-10 renal; conditions: 10 µM unless noted
[13] = system: ACHN renal; conditions: 10 µM unless noted
[14] = system: CAKI-1 renal; conditions: 10 µM unless noted
[15] = system: A498 renal; conditions: 10 µM unless noted
[16] = system: CCRF-CEM leukemia; conditions: 10 µM unless noted
[17] = system: MOLT-4 leukemia; conditions: 10 µM unless noted
[18] = system: SK-MEL-28 melanoma; conditions: 10 µM unless noted
[19] = system: EKVX NSCLC; conditions: 10 µM unless noted
[20] = system: HCT-15 colon; conditions: 10 µM unless noted

Row | SMILES | growth [1] | growth [2] | growth [3] | growth [4] | growth [5] | growth [6] | growth [7] | growth [8] | growth [9] | growth [10] | growth [11] | growth [12] | growth [13] | growth [14] | growth [15] | growth [16] | growth [17] | growth [18] | growth [19] | growth [20]
1 | COc1ccc2[nH]c(C(=O)OCc3ccc4c(Cl)cc(Cl)c(O)c4n3)cc2c1 | -80.3% (active) | -32.4% (active) | 53.2% | 7.6% (active) | -55.5% (active) | -30.5% (active) | -89.4% (active) | -93.1% (active) | -11.4% (active) | -75.6% (active) | -100% (active) | -98.1% (active) | -99.8% (active) | -99.5% (active) | 10.5% | -9.99% (active) | -18.5% (active) |  |  | 
2 | C=C1C(=O)O[C@H]2[C@H]1CC/C(COC(=O)NCc1ccccc1OC)=C\CC[C@@]1(C)O[C@@H]21 | -3.76% (active) | 77.4% |  | 74.8% | 52.4% |  | 23.4% | 5.34% (active) | 60.6% | 23.4% | 22% | 20.6% | 6.65% (active) | 13.7% | 67.1% | 6.8% (active) |  | 47.5% |  | 
3 | Cn1c2ccc(Br)cc2c2c3c(c4c5ccccc5[nH]c4c21)C(=O)N(O)C3=O | -76.4% (active) | -86.9% (active) | -35.8% (active) | -71% (active) | -43.9% (active) | -97.8% (active) | -72.3% (active) | -80.9% (active) | -74.4% (active) | -71.9% (active) | -95.4% (active) | -72.2% (active) | -66.3% (active) | -76.6% (active) | -43.7% (active) | -16% (active) | -28% (active) | -79.3% (active) |  | 
4 | O=C(/C=C/c1cc(-c2ccc3c(c2)OCO3)n[nH]1)c1ccc2c(c1)OCO2 | 100% | 101% | 72% | 75.7% | 74.6% | 98% | 97.4% | 87.6% | 96.6% | 88.9% | 74.5% | 106% |  | 95.1% | 93.3% | 72.9% | 83.4% | 109% |  | 
5 | Fc1ccccc1-c1nc(-c2nc3cc(Cl)c(Cl)cc3[nH]2)c2ccccn12 | 70.8% | 38.1% | 93.1% | 95% | 62.2% | 79.4% | 83.1% | 79.9% | 81.5% | 70.7% | 62.6% | 76.5% |  |  | 104% | 81.9% | 67.1% | 83.9% |  | 
6 | COc1ccc(-c2c(N)n[nH]c2-c2cc(OC)c3c(c2)OCCO3)cc1 | 29.7% | 57.4% |  | 77.6% | 66.9% | 69.8% | 71% | 69.8% | 64.8% | 88.7% | 92% | 71.3% |  | 70.3% | 71.4% | 73.7% | 61.3% | 80.7% |  | 
7 | COc1cc(NCCCCCN)c2ncccc2c1 | 118% |  |  | 107% | 108% | 111% |  | 103% | 126% |  | 86.9% | 119% |  | 96.7% | 116% | -24% (active) | 88.3% | 114% | 113% | 
8 | CN1CCN(Cc2ccc(NC(=O)c3nc4ccc5[nH]ncc5c4c4c3CCC4)cc2C(F)(F)F)CC1 | -66% (active) | 96.3% | -76.7% (active) | -93.7% (active) | -64.8% (active) | 88.5% | -61.7% (active) | -86.8% (active) | 104% | -82.7% (active) | -96.3% (active) | -91.2% (active) | -99.6% (active) | -97.4% (active) | 84.6% | -9.12% (active) | -38.7% (active) |  |  | 
9 | Clc1ccccc1-c1nc2ccccc2[nH]1 | 103% | 84.1% | 90% |  | 94.4% | 102% | 98.2% |  | 116% | 116% | 95.1% | 121% |  | 77.5% | 110% | 91% | 110% | 113% | 90.3% | 
10 | O=S1(=O)CCC(N(/N=C/c2ccco2)c2ccccc2)C1 (configuration not stated) | 96.3% | 132% | 104% | 99% | 93.1% | 103% | 100% | 94.1% |  | 109% | 86% | 101% | 106% | 107% | 113% | 94% | 97.1% | 115% |  | 
11 | N[C@H]1CN(C(=O)c2cc3cc(Br)c(F)c(F)c3[nH]2)C[C@@H]1O |  |  | 96.6% | 95.9% | 93.6% |  | 93.6% | 89.6% | 102% | 95.7% | 67.2% | 107% | 102% | 79.4% |  | 97.2% | 98.1% |  | 92.8% | 102%
12 | Cc1nc2cncc(C#Cc3cncc(C(=O)Nc4ccc(CN5CCN(C)CC5)c(C(F)(F)F)c4)c3)c2nc1C |  |  | 49.7% | 36% | 25.6% |  | -32% (active) | -77.9% (active) | -47.7% (active) | 4.16% (active) | -12.5% (active) | 17.5% | -5.33% (active) | -28.4% (active) | -36.9% (active) | 16.2% | 21.1% | -8.83% (active) | 6.58% (active) | 8.31% (active)
13 | C=C(C)[C@@H]1CC[C@]2(C(=O)N3CCNCC3)CC[C@]3(C)[C@H](CC[C@@H]4[C@@]5(C)C/C(=C/c6ccncc6)C(=O)C(C)(C)[C@@H]5CC[C@]43C)[C@@H]12 | 109% | 96.4% |  | 101% | 94.4% | 99.6% | 103% | 97.2% | 107% | 106% | 90.3% | 102% | 103% | 95.6% | 111% | 101% | 95.6% |  |  | 
14 | CCN(CC)c1ccc(C(=N)c2ccc(N(CC)CC)cc2)cc1 | -10.5% (active) | -34.3% (active) | 4.23% (active) |  | 3.06% (active) | -100% (active) | -64.6% (active) |  | -66.6% (active) | 0.751% (active) | -33.6% (active) | 10% |  | -9.36% (active) | -44.3% (active) | 12.1% | -23.5% (active) | -39.9% (active) | 12.4% | 
15 | O=C1C2(c3ccccc3)C(c3ccccc3)=C(c3ccccc3)C1(c1ccccc1)C1CC=CC12 (configuration not stated) | 81.8% | 83.4% | 85.5% | 89.4% | 48.8% | 85.8% | 78.3% | 85% | 82.6% | 86.1% | 61.6% | 118% | 86.7% | 52.6% | 89.2% | 84.2% | 84.4% | 108% |  | 
16 | OCc1ncc(-c2ccccc2)s1 | 102% | 78.8% | 98.5% |  | 89.4% | 105% | 106% |  | 113% | 121% |  | 110% |  | 81.8% | 116% | 90.6% | 110% | 132% | 87.8% | 
17 | CCCCCCCC/C=C/CCCCCCCC1=NC(C)(C)CN1C(C)(C)CO |  | 38.5% | 57.9% | -68.1% (active) | 44.9% | 4.8% (active) | -25.3% (active) |  | 51.3% | 48.7% | 44.5% | 62.1% | 21.6% | 42.3% | 88.8% | 3.32% (active) | -22.6% (active) | -63.9% (active) | 66.2% | 
